# Data: PubChem BioAssay
# Activity calls are given as the source filed them.
# Tested on: not listed separately
# Assay: Plasmodium falciparum growth inhibition, primary screen, strain 3D7, DAPI fluorescence, 100 nL (AID 1184);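 also: parasites grown inside human red blood cells in medium with human serum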
# Details: P. falciparum 3D7 growth, 3 d, higher = more signal
row,Structure (SMILES),z-score
1,[N-]=[N+]=Nc1ccccc1[C@@H]1OC(c2ccc(OCCCO)cc2)=N[C@]1(Cc1ccccc1)C(=O)NCC(O)CO (stereo partly drawn),-2.14
2,CCCC[C@@H]1C[C@H]1[C@@H](NC(=O)c1cccs1)c1ccc(C(F)(F)F)cc1,-0.41
3,COC(=O)[C@@]1(Cc2ccc(OC)cc2)[C@H]2c3cc(C(=O)N(C)C)n(CCO)c3C[C@H]2CN1C(=O)c1ccccc1,0.302
4,CCOC(=O)C[C@H]1[C@H](OC(=O)Cc2ccc3c(c2)OCO3)[C@@H](NC(=O)CC(C)C)c2cc(OCCCO)ccc2N1C(=O)Cc1ccc(OC)cc1,0.0373
5,O=C1NC(=O)C2C1C=CC(C(O)c1ccco1)N2Nc1ccccn1 (stereo not drawn),1.36

# Biological target: Homeobox protein Hox-A13 (Mus musculus) (UniProt Q62424)
# Assay: inhibitors of HoxA13-DNA binding, primary screen, biochemical, fluorescence polarization, labeled oligonucleotide (AID 1185)
# Details: 15 min, higher = more signal, called active from +8 up or from −8 down
# Sequence of Homeobox protein Hox-A13 (Mus musculus) (Q62424 whole entry, looked up): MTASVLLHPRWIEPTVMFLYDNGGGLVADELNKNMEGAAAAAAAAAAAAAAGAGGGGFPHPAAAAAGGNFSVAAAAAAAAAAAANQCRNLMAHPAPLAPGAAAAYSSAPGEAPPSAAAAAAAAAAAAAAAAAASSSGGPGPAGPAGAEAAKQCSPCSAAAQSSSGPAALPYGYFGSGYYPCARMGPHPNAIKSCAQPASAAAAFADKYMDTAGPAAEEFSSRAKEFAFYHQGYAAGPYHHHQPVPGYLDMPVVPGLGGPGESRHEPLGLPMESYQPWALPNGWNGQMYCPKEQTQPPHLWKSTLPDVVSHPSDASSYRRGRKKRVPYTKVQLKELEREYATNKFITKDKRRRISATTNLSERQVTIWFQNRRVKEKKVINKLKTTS
row,Structure (SMILES),z-score
1,O=C1OCCC=C[C@H]2OC34C=CCN(Cn5nnc6ccccc65)C(=O)[C@H]3N(CCCCCCO)C(=O)[C@@H]4C12 (stereo partly drawn),-3.78 (inactive)
2,O=C1C[C@@](C(=O)NCCN2CCOCC2)(c2ccc([N+](=O)[O-])cc2)[C@@H](c2ccc(CO)cc2I)N1C1CCCCC1,-5.37 (inactive)
3,NC(=O)N1C(=O)C2C(C1=O)C1C=C(CCCO)C2C(c2cccs2)N1Cc1cccc(OC(F)(F)F)c1 (stereo not drawn),-6.01 (inactive)
4,C=C(/C(=C/C[C@H](OC(C)=O)c1ccccc1OCCO)c1cc(C(=O)OC)ccc1OC)C(C)C,-4.07 (inactive)
5,CCCC[C@@H](O)C1=C(COc2ccccc2)C[C@H]2C(=O)N(C)C(=O)[C@H]2[C@H]1CO,-3.48 (inactive)
6,O=C1NC(=O)C2C1C=CC(C(O)c1cccc3ccccc13)N2Nc1ccc(Cl)cc1Cl (stereo not drawn),-4.57 (inactive)
7,COc1ccc(-c2cc3c(c(CCc4ccccc4)n2)[Si](C(C)C)(C(C)C)OC3)cn1,-2.5 (inactive)
8,COC(=O)[C@@]1(Cc2ccc(F)cc2)[C@H]2c3cc(C(=O)N4CCCC4)n(CCc4ccc(O)c(O)c4)c3C[C@H]2CN1C(=O)c1ccccc1,-4.67 (inactive)
9,CC1=C[C@@]2(CO)C(=O)[C@]3(CO3)[C@@H]1[C@H]1[C@]2(C)C=C(CO)C(=O)[C@]12CO2,-4.58 (inactive)
10,O=C(NCC(F)(F)F)[C@@H]1c2ccccc2C(=O)N(Cc2ccc(OC(F)(F)F)cc2)[C@H]1c1ccc(CO)cc1,-3.13 (inactive)
11,COC(=O)Cn1c(C(=O)N(C)C)cc2c1C[C@H]1CN(C(=O)c3ccccc3)[C@@](Cc3ccc(F)cc3)(C(=O)OC)[C@@H]21,-4.28 (inactive)
12,COc1ccc([Si](C)(C)[C@H]2[C@H](CC(=O)N(CCO)Cc3ccccc3)O[C@@]3(C(=O)N(Cc4cccc(N5CCOC5=O)c4)c4ccccc43)[C@@H]2C)cc1,-2.33 (inactive)
13,COCCCNC(=O)[C@]1(CCS(=O)(=O)c2ccccc2)N=C(c2ccc(OCCCO)cc2)O[C@@H]1c1ccccc1CN=[N+]=[N-],-3.61 (inactive)
14,[N-]=[N+]=Nc1ccccc1C[C@]1(C(N)=O)N=C(c2ccc(OCCCO)cc2)O[C@H]1c1ccccc1N=[N+]=[N-],-5.32 (inactive)
15,C#CCN([C@@H](Cc1ccc(O)cc1)C(=O)OC)[C@@H](/C=C/C1CC1)[C@H](O)Cc1ccccc1,-7.49 (inactive)
16,CN(C)c1ccc(C(O)C2C=CC3C(=O)N(c4ccccc4)C(=O)C3N2Nc2ccc([N+](=O)[O-])cc2)cc1 (stereo not drawn),-5.57 (inactive)
17,NCCCCCCNC(=O)[C@@H]1C[C@@H]2C(=O)N[C@@H](CCCCN)C(=O)N2[C@@H]1c1cccc(OCCO)c1,-3.22 (inactive)
18,CCOC(=O)C1=CC[C@@H](c2ccc(OCc3ccccc3)c(OC)c2)N(S(=O)(=O)c2ccc(C)cc2)[C@H]1c1ccc(SC)cc1,1.81 (inactive)
19,COC(=O)[C@@]1(Cc2ccccc2)[C@H]2c3cc(C(=O)N(C)C)n(Cc4c(CO)[nH]cc(C)c4=O)c3C[C@H]2CN1C(=O)c1ccccc1,-5.3 (inactive)
20,CN1C(=O)C2C=CC(C(O)COCc3ccccc3)N(N(c3ccccc3)c3ccccc3)C2C1=O (stereo not drawn),-0.885 (inactive)
21,CCC[C@@H]1C[C@@]1(CCC)[C@@H](NC(=O)OCc1ccccc1)c1ccc(-c2ccccc2)cc1,-3.15 (inactive)
22,COCCOC(=O)N1C(=O)[C@@]2(c3cc(C#CC4=CCCCC4)ccc31)[C@H](c1ccc(OCCO)cc1)N1[C@H](c3ccccc3)[C@H](c3ccccc3)OC(=O)[C@H]1[C@@H]2C(=O)NC[C@H](O)c1ccccc1,1.86 (inactive)
23,C=C(CCCC)/C(=C/C[C@@H](OC(=O)c1ccncc1)c1ccccc1OCCO)c1cnc2ccccc2c1,-3.49 (inactive)
